High-throughput results as filed in PubChem BioAssay.
Compounds with a hit are over-represented: about 1.8% of the library has one in this group of screens.
Fam108B inh: mouse Fam108B serine hydrolase inhibitors, primary screen, counter-screen for RBBP9 inhibitor project, biochemical, fluorescence polarization; inhibition, % at 9.51 µM; 300,000 tested, 0.33% active; recombinant Fam108B, FP-Rh probe fluorescence polarization;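 active = inhibition above the screen mean inhibition plus 3 SD, computed separately per campaign, cut at about 18% in these data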;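 also: inhibitors lower polarization as less probe binds the enzyme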
PP5 primary: PP5 phosphatase inhibitors, primary screen, biochemical, fluorescence; purified PP5c, OMFP substrate fluorescence; inhibition, % at 6.7 µM; 320,000 tested, 0.18% active; AID 1987, 2009;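 active = inhibition above the campaign's mean inhibition across all tested compounds plus 3 SD, cut at about 9.5% in these data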
LYPLA2 counter: LYPLA2 inhibitors, primary screen, counter-screen for PME1 inhibitor project, biochemical, fluorescence polarization, FP-Rh probe ABPP; recombinant LYPLA2; inhibition, % at 5.9 µM; 320,000 tested, 0.38% active;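 active = inhibition above the screen-wide mean plus 3 SD, limit set per campaign, cut at about 26% in these data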
Target sequence (O95372 whole entry, looked up): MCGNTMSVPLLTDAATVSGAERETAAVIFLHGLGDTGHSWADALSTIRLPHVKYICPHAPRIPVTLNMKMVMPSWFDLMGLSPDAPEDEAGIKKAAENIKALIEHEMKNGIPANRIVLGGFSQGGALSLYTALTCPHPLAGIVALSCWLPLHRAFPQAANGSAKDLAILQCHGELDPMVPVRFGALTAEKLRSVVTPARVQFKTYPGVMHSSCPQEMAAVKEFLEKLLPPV
LYPLA1 counter: LYPLA1 inhibitors, primary screen, counter-screen for PME1 inhibitor project, biochemical, fluorescence polarization, FP-Rh probe ABPP; recombinant LYPLA1; inhibition, % at 5.9 µM; 320,000 tested, 0.16% active; AID 2174, 2009;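 active = inhibition above the mean of all tested compounds plus 3 SD, set per campaign, cut at about 14% in these data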;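 also: inhibitors block serine hydrolase probe labeling of LYPLA1 so polarization falls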
PP1 counter: PP1-alpha phosphatase inhibitors, primary screen, counter-screen for PP5 inhibitor project, biochemical, fluorescence, OMFP substrate, single point | inhibition, % at 6.7 µM | 320,000 tested, 0.9% active | purified PP1alpha | AID 2235, 2010;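 active = inhibition above the mean inhibition of all tested compounds plus 3 SD, computed separately for each screening campaign, cut at about 15% in these data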
PME-1 inh: PME-1 inhibitors via competitive probe labeling, primary screen, biochemical, fluorescence polarization, FP-Rh probe, HTS; Protein phosphatase methylesterase 1 (Homo sapiens), Q9Y570; recombinant PME-1; inhibition, % at 5.9 µM; 320,000 tested, 0.53% active;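 active = inhibition above the campaign mean of all compounds plus 3 SD, cut at about 26% in these data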;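 also: competitive labeling of PME-1 active site by serine hydrolase directed probe; inhibitors block probe labeling so polarization falls and inhibition rises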
Hits are given with their value; – = inactive; · = no result shown.

SMILES	Fam108B inh	PP5 primary	LYPLA2 counter	LYPLA1 counter	PP1 counter	PME-1 inh
CN(C)C(=O)c1ccc2c(c1[N+](=O)[O-])C(=O)c1ccccc1C2=O	–	–	–	–	–	–
Cc1cc(NC(=S)N(Cc2ccc(Cl)cc2)Cc2ccc(C(=O)O)cc2)ccc1Cl	–	–	–	–	16	–
COC(=O)N1C(=O)[C@](CC(C)C)(c2ccccc2)N1C(=O)OC	–	–	–	–	–	28
COc1ccc(CNC(=O)C2CCCN(S(=O)(=O)c3ccc(F)cc3)C2)cc1 (stereo unspecified)	–	–	–	–	–	–
O=C1CN(C(=O)c2cccc(F)c2)C(c2ccc(F)cc2)c2cc(F)ccc2N1 (stereo unspecified)	–	–	–	–	–	–
N#C/C(=C/c1cn(-c2ccccc2)nc1-c1cccc(S(=O)(=O)N2CCCC2)c1)C(=O)NCc1ccco1	–	–	–	–	16	–
CCCOc1ccc(C(C)=O)cc1CSCCC#N	–	–	–	–	–	–
CCOC(=O)c1ccc(NC(=O)Nc2ccc3c4c(cccc24)C(=O)N3CC)cc1	–	–	–	–	–	28
Cc1cc(C)c(C#N)c(SCc2nc3ccccc3[nH]2)n1	–	–	–	–	–	28.8
C=CCSC1=N/C(=C\c2cc(OCC)c(OC(C)=O)c([N+](=O)[O-])c2)C(=O)S1	–	–	–	–	–	64
CCN(CC)c1ccc(C(=O)NNC(=O)C2CSC3(C)CCC(=O)N23)cc1 (stereo unspecified)	·	–	–	–	–	–
CCOC(=O)c1c(C)nc(C)c(C(=O)OCC)c1-c1ccc(Br)cc1	–	–	–	–	–	–
Cc1c(/C=N\NC(=O)C2COc3ccccc3O2)c2ccccc2n1C (stereo unspecified)	–	–	–	–	–	–
O=C(CNc1cccc2ccccc12)N/N=C/C=C/c1ccco1	–	–	–	–	–	73.5
COC(=O)N1C(=O)[C@](c2ccccc2)(C2CCCCC2)N1C(=O)OC	–	–	–	–	–	71
COc1cc(OC)c(N(C)C(=O)c2cn(C)c(=O)c3cc(OC)c(OC)cc23)cc1Cl	–	–	–	–	–	–
Cc1ccc(C(=O)C2=C(O)C(=O)N(c3ncccn3)C2c2ccc(Cl)cc2)o1 (stereo unspecified)	–	–	–	–	–	–
O=C(CSc1nccc(=O)[nH]1)NCc1ccc2c(c1)OCO2	–	–	–	–	16	–
O=C(CSc1ccc([N+](=O)[O-])cn1)Nc1ccc2[nH]c(=O)[nH]c2c1	–	–	–	–	–	–
C#CCOCCOCCOCCNc1nc(N2CCN(C(=O)[C@H](Cc3cc4ccccc4[nH]3)n3cc([C@@H](N)C(C)CC)nn3)CC2)nc(N2CCN(C(=O)[C@H](Cc3cc4ccccc4[nH]3)n3cc([C@@H](N)CC(C)C)nn3)CC2)n1 (stereo partly specified)	–	–	–	–	19.4	–
COc1ccc2c(c1)sc(N)[n+]2Cc1cc(C)cc2cccnc12	–	–	–	–	–	–
O=C(CSc1ccc(-c2ccco2)nn1)Nc1ccccc1	–	–	–	–	–	–
Fc1cccc2sc(Nc3nc4cc5c(cc4s3)OCO5)nc12	–	–	–	–	–	72
Cc1ccc(OCC(=O)Nc2cc(NC(=O)COc3ccc(C)c(C)c3)cc(C(=O)O)c2)cc1C	–	–	–	–	16	–
CSc1ccccc1NC(=O)c1cc(-c2cccnc2)nc2ccc(Br)cc12	–	–	–	–	17.0	–
C=CCOc1cccc(C2C(C(=O)c3cc4ccccc4o3)=C(O)C(=O)N2c2cc(C)on2)c1 (stereo unspecified)	–	–	–	–	28	–
O=C(COC(=O)c1ccccc1Br)Nc1cc(S(=O)(=O)N2CCOCC2)ccc1N1CCCC1	–	–	–	–	–	54.3
CCOc1cccc(/C=C/c2ccc3cccc(O)c3n2)c1O	–	–	–	–	–	36
COc1ccc(/C=N/Nc2snc(SC)c2C#N)cc1OC	–	–	–	–	–	40
